High-throughput results from PubChem.
KKLEB cytotox – cytotoxicity in KKLEB CF airway cells, primary screen, cytotoxicity control for CF NF-kB inhibitor project, cell-based, uHTS, fluorescence assay plates; KKLEB CF airway cells viability, ATPlite luminescence, overnight; active compounds read low; cells stimulated with P. aeruginosa culture filtrate; activity change (cytotoxicity), % at 5 µM; 360,000 tested, 0.36% active; AID 602141, 2011;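 active means corrected activity change at or below -50% at 5 µM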
EWS-Fli inh – EWS/Fli-driven NR0B1 reporter inhibitors, primary screen, A673 cells, NR0B1 luciferase, luminescence, MLPCN library | 350,000 tested, 0.67% active | inhibition, % at 12.6 µM | viability-normalised;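 active means mean inhibition of at least 50% after viability correction, with every replicate also passing that limit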;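 further: firefly luciferase signal divided by Alamar Blue viability fluorescence both relative to DMSO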
CF NFkB inh – inhibitors of PAF-induced NF-kB signaling, primary screen, cell-based, GFP fluorescence, uHTS. 360,000 tested, 0.86% active. KKLEB NF-kB-GFP reporter, GFP fluorescence overnight. inhibition, % at 5 µM. AID 588850, 2011;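 active means at least 50% inhibition at 5 µM, scaled per plate between neutral and stimulator controls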;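 further: PAF is a Pseudomonas aeruginosa culture filtrate used as stimulus; plate controls were PAF-stimulated DMSO wells for no effect and unstimulated DMSO wells for full effect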
LGR2 antag – inhibitors of bursicon-induced LGR2 CRE-luciferase signal, primary screen, cell-based, HEK293, CRE-luciferase reporter, bursicon stimulation | bursicon-stimulated, 4 h | inhibition, % at 9.99 µM | 380,000 tested, 0.35% active;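 active means drop in luminescence signal, shown as inhibition above about 50% in the replicate tests, limit read from the data, passing the limit was not always enough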;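 further: agonist challenge used bursicon conditioned medium at about half maximal strength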
TROY NFkB inh – inhibitors of TROY-driven NF-kB signaling, primary screen, Q293 LMP1-TROYcd cells, NF-kB luciferase, uHTS; inhibition, % at 10 µM; Q293 LMP1-TROYcd NF-kB luciferase reporter, 4 h; 360,000 tested, 0.98% active; AID 1347056, 2019;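 active means compounds whose plate-normalised and pattern-corrected inhibition of the luciferase reporter signal at the single screening dose is 50% or more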
TWEAK Fn14 block – inhibitors of TWEAK-Fn14 signaling, primary screen, luciferase reporter cells, uHTS; 360,000 tested, 2% active; AID 1159606, 2016; inhibition, % at 10 µM; TWEAK-stimulated Fn14 reporter cells, luciferase luminescence, 8 h; in the data active means inhibition above about 50%
* hit, by the source's call; ? = inconclusive; . = no result given. An excerpt weighted towards active compounds, which were near 2.6% of everything screened.

SMILES | KKLEB cytotox | EWS-Fli inh | CF NFkB inh | LGR2 antag | TROY NFkB inh | TWEAK Fn14 block
C[C@H](CO)N1C[C@H](C)[C@@H](CN(C)S(C)(=O)=O)Oc2ncc(C#Cc3ccc(F)cc3)cc2C1=O | . | -5 | . | 11 | . | .
C=CC[n+]1c(/C=C2\C=Cc3cc(C)ccc3N2CC)ccc2ccccc21 | -11 | 23 | 27 | 26 | 40 | 57*
CC(C)Cn1c(N)c(C(=O)CSc2ccc3c(c2)OCCO3)c(=O)n(C)c1=O | -12 | . | 45 | . | 50 | 69*
O=C(c1cc(-c2ccccc2Cl)nc2ccc(Br)cc12)N1CCN(c2ccccn2)CC1 | 8 | . | 3 | 68* | 69* | 58*
CCCN1C[C@@H](C)[C@H](OC)CN(C)C(=O)c2ccc(NC(=O)c3ccccc3F)cc2OC[C@H]1C | . | 3 | . | 11 | . | .
CCOc1ccc(C(=O)C(CCC(CN(C)C)C(=O)c2ccc(OCC)cc2)CN(C)C)cc1 (stereo unspecified) | -100* | . | 96* | 37 | 50* | 102*
COc1ccc(NC(=O)N(C)C[C@H]2Oc3ccc(NS(=O)(=O)c4ccc(C)cc4)cc3CC(=O)N([C@H](C)CO)C[C@@H]2C)cc1 | . | -4 | . | 0 | . | .
CC1=NN(c2ccc(C)c(C)c2)C(=O)/C1=C\C=C\c1ccc([N+](=O)[O-])o1 | -41 | 67* | 38 | . | 33 | 86*
Cc1nc2ccc(N)cc2c(=O)n1Cc1ccc(Cl)cc1 | -2 | . | 11 | . | 9 | -25
Cc1ccc(NC(=O)Cc2c(C(=O)O)n(C)c3ccccc23)cc1F | -6 | -13 | 1 | 12 | 12 | -10
O=C(Nc1ccccc1C(=O)N1CCCCC1)c1cccc(S(=O)(=O)N2CCOCC2)c1 | 10 | . | 1 | . | . | 60*
CCc1ccccc1OCC(=O)Nc1nc(-c2cccnc2)cs1 | -16 | 13 | -4 | 6 | 61* | -39
CCn1cnc2cc(NCc3nc4ccccc4n3Cc3ccccc3)ccc21 | -8 | . | 6 | . | 80* | 81*
CCC(C)(C)C1CCc2[nH]nc(C(=O)NN)c2C1 (stereo unspecified) | 17 | -20 | -2 | . | 69* | 45
COc1ccccc1CNc1nc(NCc2ccccc2F)c2sccc2n1 | -12 | . | 30 | . | 58* | 90*
O=C(Cn1nnc(-c2ccc(CN3CCOCC3)cc2)n1)Nc1nc(-c2ccccc2)cs1 | -51* | . | -24 | . | 32 | 14
C/C(=N\NC(=O)c1c([N+](=O)[O-])c(C)nn1C)c1ccc(NC(=O)C2CCCC2)cc1 | -4 | 52* | 34 | -17 | -5 | -22
O=C(/C=C/Nc1ccc(S(=O)(=O)Nc2ncccn2)cc1)c1cccs1 | 2 | 1 | 11 | 1 | 42 | 60*
O=C(/C=C/c1ccco1)NC(=S)Nc1nc(-c2ccc3ccccc3c2)cs1 | -64* | ? | 47 | -38 | -47 | -1
Cc1sc2nc(SCC(=O)Nc3cccc(C(=O)O)c3)[nH]c(=O)c2c1C | -2 | -3 | 13 | -1 | 2 | -6
Nc1nc(CSc2nc3ccccc3s2)nc(N2CCOCC2)n1 | -8 | -12 | 10 | -16 | 12 | -16
C[C@@H](NC(=O)C[C@@H]1CC[C@@H]2[C@H](COC[C@@H](O)CN2C(=O)Nc2cc(Cl)cc(Cl)c2)O1)c1ccccc1 | . | 0 | . | 11 | . | .
CCN(CC)S(=O)(=O)c1cc(NC(=O)CSc2nnc(N)s2)ccc1C | 7 | 15 | 5 | . | 12 | -5
Cc1noc(C)c1NC(=O)N(C)C[C@@H]1Oc2ncc(C#CCC(C)C)cc2C(=O)N([C@H](C)CO)C[C@H]1C | . | -12 | . | 11 | . | .
Cc1cc(N2CCN(C(=O)c3ccco3)CC2)c2ccccc2n1 | -8 | 6 | 5 | -4 | -12 | 7
SMILES | KKLEB cytotox | EWS-Fli inh | CF NFkB inh | LGR2 antag | TROY NFkB inh | TWEAK Fn14 block
CC(=O)N(C(C)=O)c1ncc2c([nH]c3ccccc32)c1C#N | -44 | . | 90* | 16 | 54* | 55*
CC(C)(C=O)C1=CC(=O)c2ccccc2C1=O | -1 | . | -12 | 10 | 70* | 63*
FC(F)(F)c1nnc2c(Sc3ccccc3)nc3ccc(Cl)cc3n12 | -90* | . | 96* | . | -6 | 53*
COc1cc(OC)cc(C(=O)Nc2ccc3c(c2)OCCO3)c1 | -9 | -110 | 14 | -38 | -42 | -21
Cn1c(/C=C/c2ccc(Cl)cc2)c([N+](=O)[O-])c(=O)n(C)c1=O | 6 | 2 | 27 | ? | 4 | 56*
Fc1ccc(N=C2NN=C(c3cc(F)ccc3F)CS2)cc1 | 19 | -124 | -37 | -60 | -115 | -26
COc1ccc(N(CC(=O)Nc2ccc3c(c2)OCCO3)S(C)(=O)=O)c(OC)c1 | 5 | . | -1 | . | 45 | 62*
Cc1ccc(-c2ccc3c(c2)O[C@@H](CN(C)C(=O)C2CCC2)[C@H](C)CN([C@H](C)CO)S3(=O)=O)cc1 | . | 14 | . | 17 | . | .
C[C@@H]1CN([C@H](C)CO)C(=O)c2cccc(NC(=O)c3ccncc3)c2O[C@H]1CN(C)S(=O)(=O)c1cccs1 | . | 3 | . | -5 | . | .
CC(=O)Nc1sc(C)c(C)c1C(=O)OCC(=O)NCc1ccccc1 | -3 | -2 | -7 | -9 | -22 | -5
Cc1nnc(SCc2cnc(-c3ccc(C(C)C)cc3)s2)n1C | -65* | . | -8 | . | -9 | 33
Cc1ccc(C(=O)/C=C/c2ccc(F)cc2)o1 | -17 | . | 6 | -30 | -69 | -3
O=C1CCCC/C1=C/Nc1cccc(C(F)(F)F)c1 | 20 | -22 | -3 | -5 | -11 | -11
CC(C)C[C@@H](CO)N(Cc1ccccc1)S(=O)(=O)N(Cc1ccccc1)[C@H](CO)CC(C)C | -20 | . | 40 | 30 | 52* | 24
CO[C@H](CN(C)S(=O)(=O)c1cn(C)cn1)[C@@H](C)CN(C(=O)Nc1ccc(F)cc1)[C@@H](C)CO | . | -7 | . | -20 | . | .
C[C@@H]1CCCCO[C@H](CN(C)C(=O)CCCN(C)C)[C@@H](C)CN([C@@H](C)CO)C(=O)c2cc(NC(=O)Nc3ccc(C(F)(F)F)cc3)ccc2O1 | . | 0 | . | 8 | . | .
CN1c2ccc(-c3cccc(C#N)c3)cc2[C@H]2[C@H](CCN2C(=O)Nc2cc(F)ccc2F)[C@H]1CO | . | -11 | . | 8 | . | .
COC(=O)C[C@H]1CC[C@H]2[C@@H](COc3ccc(NC(=O)c4ccc(F)cc4)cc3C(=O)N2C)O1 | . | . | . | 5 | . | .
C/C(=N\Nc1ncnc2sc(C)c(C)c12)c1ccccn1 | -4 | 7 | -26 | -3 | 23 | 73*
